Where “and” joins values, the source holds several entries; their conditions need not be identical. Equal entries are not always repeated. Inconclusive results are not listed. Calls of active or inactive are those of the source. Calls follow the shape of the dose curve; as a rule, active = well fitted curve in the direction sought with a large enough effect; inconclusive = small, poorly fitted or top-dose-only effect, or another doubt; inactive = no such curve, though single readings can be large; an effect the other way counts as inactive or inconclusive.
How the values were obtained:
[1] = qHTS of pediatric cancer cell lines to identify multiple opportunities for drug repurposing: Primary screen for BT-37 cells (AID 1347094); also: potency is read from the fitted curve at half-maximal effect
How it was run: (§1)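 Luminescence from CellTiter-Glo served as readout of metabolically active cells after 48 h compound exposure. Titrations: MIPE 11-point, from 0.78 nM; NPC 8-point, from 0.59 nM (final). Concentration-response curves came straight from the primary screen.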

[2] = qHTS of pediatric cancer cell lines to identify multiple opportunities for drug repurposing: Primary screen for NB-EBc1 cells (AID 1347095); also: potency is read from the fitted curve at half-maximal effect
How it was run: as §1

[3] = qHTS of pediatric cancer cell lines to identify multiple opportunities for drug repurposing: Primary screen for U-2 OS cells (AID 1347096); also: nearly all actives have a fitted effect of over 50% in size
How it was run: (§2)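 Cells (500-1,000/well) in growth media were settled 5 h at 37 degrees C, then given compounds for 48 h. Viability was read as CellTiter-Glo luminescence. Primary runs used MIPE at 11 points (0.78 nM-46 µM) and NPC at 8 points (0.59 nM-46 µM); follow-ups used 11 points.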

[4] = qHTS of pediatric cancer cell lines to identify multiple opportunities for drug repurposing: Primary screen for NB1643 cells (AID 1347099); also: nearly all actives have a fitted effect of over 50% in size; also: potency is read from the fitted curve at half-maximal effect
How it was run: as §1

[5] = qHTS of pediatric cancer cell lines to identify multiple opportunities for drug repurposing: Primary screen for LAN-5 cells (AID 1347100); also: potency is read from the fitted curve at half-maximal effect
How it was run: as §2

[6] = qHTS of pediatric cancer cell lines to identify multiple opportunities for drug repurposing: Primary screen for Rh18 cells (AID 1347102); also: nearly all actives have a fitted effect of over 65% in size; also: potency is read from the fitted curve at half-maximal effect
How it was run: as §2

[7] = qHTS of pediatric cancer cell lines to identify multiple opportunities for drug repurposing: Primary screen for SK-N-SH cells (AID 1347098); also: nearly all actives have a fitted effect of over 65% in size; also: potency is read from the fitted curve at half-maximal effect
How it was run: (§3)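 Cells (500-1,000/well) rested 5 h, then received compounds for 48 h; metabolically active cells were measured by CellTiter-Glo luminescence. Final concentrations spanned up to 46 µM (MIPE, 11-point) or 0.59 nM-46 µM (NPC, 8-point) in primary screens, 11-point in follow-ups.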

[8] = qHTS of pediatric cancer cell lines to identify multiple opportunities for drug repurposing: Primary screen for BT-12 cells (AID 1347101); also: nearly all actives have a fitted effect of over 25% in size; also: potency is read from the fitted curve at half-maximal effect
How it was run: as §3

[9] = qHTS of pediatric cancer cell lines to identify multiple opportunities for drug repurposing: Primary screen for OHS-50 cells (AID 1347103); also: nearly all actives have a fitted effect of over 40% in size; also: potency is read from the fitted curve at half-maximal effect
How it was run: as §3

[10] = qHTS of pediatric cancer cell lines to identify multiple opportunities for drug repurposing: Primary screen for Saos-2 cells (AID 1347097); also: nearly all actives have a fitted effect of over 40% in size; also: potency is read from the fitted curve at half-maximal effect
How it was run: as §1

Measured: Potency

CC1COC2(c3ccccc3Cl)c3cc(Cl)ccc3NC(=O)CN12 (stereo not given)
active: [5] 6.68 µM
inactive: [1] | [2] | [3] | [4] | [6]

CCOC(=O)c1ncn2c1CN(C)C(=O)c1c(I)cccc1-2
inactive: [1] | [2] | [3] | [7] | [4] | [5] | [8] | [9]

C[N+](C)(C)CCOC(=O)C(O)(c1ccccc1)c1ccccc1
inactive: [1] | [2] | [3] | [7] | [4] | [5] | [8] | [6] | [9]

CC1Sc2c(C(=O)O)c(=O)c3cc(F)c(N4CCNCC4)cc3n21 (stereo not given)
inactive: [1] | [2] | [3] | [7] | [8] | [6] | [9]

CCN1CCCC1CNC(=O)C(O)(c1ccccc1)c1ccccc1 (stereo not given)
inactive: [1] | [2] | [3] | [7] | [4] | [5] | [8] | [6] | [9]

O=C1NCN(c2ccccc2)C12CCN(CCCOc1ccc(F)cc1)CC2
active: [1] 17.4 µM | [8] 11 µM | [9] 27.6 µM
inactive: [2] | [3] | [4]

CC1=C2[C@H]3OC(=O)[C@@H](C)[C@@H]3CC[C@@]2(C)C=CC1=O
inactive: [1] | [2] | [3] | [7] | [4] | [8] | [6] | [9]

Cc1nnc2n1-c1sc(CCC(=O)N3CCOCC3)cc1C(c1ccccc1Cl)=NC2
inactive: [1] | [2] | [3] | [7] | [4] | [8] | [6] | [9]

CCNc1nc(Cl)nc(NCC)n1
inactive: [1] | [2] | [3] | [7] | [4] | [8] | [6] | [9]

CC[C@]1(O)CC[C@H]2[C@@H]3CCC4=CCCC[C@@H]4[C@H]3CC[C@@]21C
inactive: [1] | [3] | [4]

COc1ccc2c3c1O[C@H]1[C@@H](O)C=C[C@H]4[C@@H](C2)N(C)CC[C@@]341
active: [10] 37.8 µM | [7] 17.4 µM | [4] 23.8 µM | [5] 33.7 µM | [9] 44 µM

COc1cc(CC(C)N)c(OC)cc1Br (stereo not given)
active: [10] 35.7 µM
inactive: [3] | [4] | [6]

CN1[C@@H]2CC[C@H]1CC(OC(=O)c1cc(Cl)cc(Cl)c1)C2 (stereo not given in full)
active: [4] 0.001 µM
inactive: [2] | [3] | [8] | [6]

CCO[C@H]1O[C@@H]2OC3(C)CC[C@H]4[C@H](C)CC[C@@H]([C@H]1C)[C@@]24OO3
active: [9] 13.8 µM
inactive: [1] | [3] | [4]

CC(CC(C#N)(c1ccccc1)c1ccccc1)N(C)C (stereo not given)
active: [9] 28.2 µM
inactive: [2] | [3] | [4] | [5] | [6]

CCC(OC(C)=O)C(CC(C)NC)(c1ccccc1)c1ccccc1 (stereo not given)
inactive: [2]
active: [1] 35.9 µM | [10] 43.7 µM | [5] 43.7 µM | [8] 35.9 µM | [6] 39 µM | [9] 28.5 µM

CC[C@H]1C[C@@H]2C[C@H]3c4[nH]c5ccc(OC)cc5c4CCN(C2)[C@@H]13
active: [7] 30.9 µM
inactive: [2] | [3] | [4] | [6]

O=C(CCl)c1ccc(Cl)cc1Cl
active: [5] 16.8 µM
inactive: [3] | [6]

Oc1ccc([C@H]2CNCc3c2ccc(O)c3O)cc1O
inactive: [1] | [2] | [3] | [4] | [8] | [9]

CC(=O)OC1(c2ccccc2)CCN(CCc2ccccc2)CC1
active: [9] 32.4 µM
inactive: [3] | [4]

CC[n+]1c(-c2ccccc2)c2cc(N)ccc2c2ccc(N)cc21
active: [1] 2.46 µM | [10] 13.3 µM | [7] 7.7 µM | [4] 11.9 µM | [8] 3.09 µM | [9] 1.55 µM

C[C@@H]1O[C@@H](O[C@@H]2C=C3CC[C@@H]4[C@H](CC[C@]5(C)[C@@H](c6ccc(=O)oc6)CC[C@]45O)[C@@]3(C)CC2)[C@H](O)[C@H](O)[C@H]1O
active: [1] 0.0025 µM | [2] 11.9 nM | [10] 0.0038 µM | [7] 0.0687 µM | [4] 0.0067 µM | [5] 0.0106 µM | [8] 0.0031 µM | [9] 0.0025 µM

Nc1ccc(Cl)cc1C(=O)c1ccccc1F
inactive: [1] | [3] | [4] | [5] | [8]

C#C[C@]1(O)C=C[C@H]2[C@@H]3CCC4=CC(=O)CC[C@@H]4[C@H]3CC[C@@]21CC
inactive: [1] | [3] | [10] | [7] | [4] | [5] | [8]

C[C@H](N)[C@H](O)c1ccc(O)c(O)c1
inactive: [1] | [3] | [4] | [8] | [6] | [9]

Clc1ccc(CO/N=C(\Cn2ccnc2)c2ccc(Cl)cc2Cl)c(Cl)c1
inactive: [4]
active: [5] 23.7 µM

CN1CCc2cc(Cl)c(O)cc2[C@H]2c3ccccc3CC[C@@H]21
inactive: [2] | [3] | [4] | [5] | [8]

C[C@@H]1C[C@@H]([C@H](O)CC2CC(=O)NC(=O)C2)C(=O)[C@@H](C)C1
active: [1] 437 nM and 385 nM | [2] 841 nM and 3.32 µM | [10] 1.87 µM | [7] 4.86 µM and 8.57 µM | [4] 0.296 µM | [8] 777 nM and 611 nM | [9] 276 nM and 137 nM

Clc1ccc(CSC(Cn2ccnc2)c2ccc(Cl)cc2Cl)cc1 (stereo not given)
active: [7] 34.4 µM | [9] 27.6 µM

Clc1ccc(C(OCCN2CCCCC2)c2ccccc2)cc1 (stereo not given)
active: [9] 19.5 µM
inactive: [3] | [4] | [5] | [6]

C#C[C@]1(O)CC[C@H]2[C@@H]3CCC4=CC(=O)CCC4=C3C=C[C@@]21CC
inactive: [2] | [3] | [10]

Cc1ncc2n1-c1ccc(Cl)cc1C(c1ccccc1F)=NC2
inactive: [2] | [3] | [10] | [7] | [4] | [8]

c1ccc2c(c1)Sc1ccccc1N2CC1CN2CCC1CC2 (stereo not given)
active: [1] 27.6 µM | [7] 27.3 µM | [4] 23.7 µM | [8] 15.5 µM | [9] 19.5 µM
inactive: [2]

C[C@]12Cc3nonc3C[C@@H]1CC[C@@H]1[C@@H]2CC[C@@]2(C)[C@H]1CC[C@]2(C)O
active: [9] 15.5 µM
inactive: [3] | [7] | [4] | [6]

Oc1ccc2[nH]cc(CCCCN3CC=C(c4ccccc4)CC3)c2c1
active: [5] 11.9 µM | [8] 15.5 µM | [9] 27.6 µM
inactive: [3] | [4]

CC(C)=CCN1CC[C@@]2(C)c3cc(O)ccc3C[C@@H]1[C@@H]2C
inactive: [2] | [3] | [7] | [4] | [5] | [8] | [6]

From PubChem BioAssay (NCATS)
